Most compounds without a hit are left out; they make up all but 1.6% or so of the library.
KCNQ2 enhance – potentiators of rat KCNQ2 potassium channel; actives 0.54% (n = 310,000); Potassium voltage-gated channel subfamily KQT member 2 (Rattus norvegicus), O88943; B-score at 10 µM; CHO-K1 KCNQ2, FluxOR thallium flux fluorescence; stronger effect = higher value;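 active = fluorescence ratio B-score at least 3 SD of library B-scores, with initial fluorescence B-score within 3 of them, cut at about 5.3 in these data; same plate scores as AID 2156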;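 also: B-score of peak minus minimum over baseline fluorescence ratio after K+ and Tl+ stimulus; positive B-score means potentiation of KCNQ2 with more thallium influx and brighter signal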
KCNQ2 inh – rat KCNQ2 potassium channel inhibitors, primary screen, cell-based, CHO-K1, FluxOR thallium flux, B-score | Potassium voltage-gated channel subfamily KQT member 2 (Rattus norvegicus), O88943 | 20 min; stronger effect = lower value | actives 1.1% (n = 310,000) | B-score at 10 µM | AID 2156, 2009;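 active = fluorescence ratio B-score at most minus 3 library SDs, with starting brightness B-score within 2 library SDs, cut at about -5.5 in these data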
Kir21 confirm – mouse Kir2.1 channel blockers, retest, confirmation, cell-based, FluxOR thallium flux, duplicate. shares compounds with KCNQ2 enhance. Kir2.1-expressing cells, FluxOR thallium flux fluorescence; stronger effect = lower value. Tl flux remaining, % of negative control (stronger effect = lower value), % at 10 µM. actives 41% (n = 2,300);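 active = Primary-screen hit whose thallium flux fell at least 3 control SD below untreated wells in both duplicates, with normal baseline fluorescence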;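 also: 0% = blank wells without stimulus and 100% = stimulated no-compound controls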
Target sequence (P35561 whole entry, looked up): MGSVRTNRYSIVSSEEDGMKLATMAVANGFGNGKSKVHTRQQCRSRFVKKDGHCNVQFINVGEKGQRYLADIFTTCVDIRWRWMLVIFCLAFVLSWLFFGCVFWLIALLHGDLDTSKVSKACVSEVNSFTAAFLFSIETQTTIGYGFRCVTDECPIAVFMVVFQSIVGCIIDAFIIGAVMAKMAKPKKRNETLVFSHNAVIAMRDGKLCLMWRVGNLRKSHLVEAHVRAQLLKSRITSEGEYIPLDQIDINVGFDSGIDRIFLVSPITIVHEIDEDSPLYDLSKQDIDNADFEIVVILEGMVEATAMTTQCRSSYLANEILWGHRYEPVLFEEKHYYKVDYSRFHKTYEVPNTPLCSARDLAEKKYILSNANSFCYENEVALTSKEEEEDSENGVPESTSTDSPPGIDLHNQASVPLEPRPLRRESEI
HEK293 Tl flux – parental HEK293 activity in Kir2.1 inhibitor counter-screen. FluxOR signal as % of negative control (100 = no effect), % at 10 µM. parental HEK293 cells, FluxOR thallium flux fluorescence; 0% = unstimulated blank wells. AID 2105. shares compounds with KCNQ2 enhance. actives 19% (n = 2,300);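 active = dye signal at least 3 control SD above or below untreated wells in both duplicates, raw fluorescence within 3, either direction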;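 also: percent is based on the flux ratio of peak minus minimum fluorescence over baseline F0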
CHO-K1 ctr – nonspecific thallium flux increase in parental CHO-K1, confirmation, counter-screen for KCNQ2 potentiator project, cell-based, FluxOR thallium flux, duplicate. activity increase over 3SD of controls, % at 10 µM. actives 43% (n = 1,200). shares compounds with KCNQ2 enhance. parental CHO-K1 cells, FluxOR thallium flux fluorescence; zero = vehicle mean+3SD, 100% = vehicle-minus-blank window;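 active = signal rise of at least 3 SD above the untreated control mean, in both duplicate wells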;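 also: counter screen of KCNQ2 potentiator hits so any rise reflects channel-independent effects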
KCNQ1 sel pot – human KCNQ1 channel potentiation off-target, confirmation, selectivity assay for KCNQ2 potentiator project, cell-based, CHO, FluxOR thallium flux; activation over 3SD threshold, % at 10 µM; shares compounds with KCNQ2 enhance; actives 28% (n = 1,200); CHO KCNQ1 stable, FluxOR thallium flux fluorescence; beyond 3SD, as % of vehicle-control signal;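 active = fluorescence ratio rise of at least 3 SD of vehicle wells above their mean, in both replicate wells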;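 also: 0% = vehicle mean plus 3 SD and 100% = vehicle minus unstimulated blank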
KCNQ2 pot conf – rat KCNQ2 channel potentiators, confirmation, cell-based, CHO, FluxOR thallium flux, duplicate | shares compounds with KCNQ2 enhance | CHO-KCNQ2 cells, FluxOR thallium flux fluorescence | potentiation, less the hit threshold, % at 10 µM | actives 68% (n = 1,200) | AID 2287, 2010;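 active = fluorescence ratio rising 3 SD or more over the vehicle control mean in both replicates, plus primary screen hit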;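 also: peak minus minimum thallium fluorescence divided by baseline after K/Tl stimulus; 0% = vehicle mean plus 3 SD and 100% = vehicle minus unstimulated blank difference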
Kir2-1 sel – mouse Kir2.1 channel activation off-target, confirmation, selectivity assay for KCNQ2 potentiator project, cell-based, HEK293, FluxOR thallium flux | shares compounds with KCNQ2 enhance | HEK293 Kir2.1, FluxOR thallium flux fluorescence | activity over 3SD threshold, % at 10 µM | actives 2% (n = 1,200);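 active = fluorescence ratio rise of at least 3 SD above the vehicle-control mean, seen in both replicates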;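 also: 0% = vehicle mean plus 3 SD and 100% = vehicle minus no-stimulus blank window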
KCNQ2 W236L MoA – potentiators of retigabine-insensitive KCNQ2 W236L, mechanism study for KCNQ2 potentiator project, cell-based, rat KCNQ2 W236L, CHO, automated patch clamp. shares compounds with KCNQ2 enhance. current increase over 3SD of negative controls (%), stronger effect = higher value, % at 25 µM. actives 10% (n = 940). automated patch clamp current;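 active = current increase at least 3 SD of the untreated controls above them in both duplicate recordings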
* = called active by the depositor; i = inactive; x = not tested or not shown.

SMILES	KCNQ2 enhance	KCNQ2 inh	Kir21 confirm	HEK293 Tl flux	others
CSCCC(NC(=O)c1ccccc1Br)C(=O)NCc1ccc(F)cc1 (configuration not stated)	0.1	i	x	x
O=C(OCc1nnc(-c2ccc(Cl)cc2)o1)c1ccncc1	x	i	x	x
CCN(CC)C(=S)NC(=O)c1ccc(Cl)cc1Cl	4.17	i	x	x
CCCOC(=S)NC(=O)c1sc2ccccc2c1Cl	20*	i	i	312.5%*	CHO-K1 ctr=22.1*;KCNQ1 sel pot=-12.2;KCNQ2 pot conf=55.3*;Kir2-1 sel=-12.4;KCNQ2 W236L MoA=i
COc1ccc(CNC(=O)c2csc(Cc3ccc(OC)cc3)n2)cc1	x	i	52.0%*	i
CCn1c(C(=O)OC)cc2c1ccn2-c1ccc(F)cc1	x	i	x	x
O=C(/C=C/NCc1cccnc1)c1ccc(-c2ccccc2)cc1	0.03	i	x	x
OC(COCc1ccccc1)CN1CCc2ccccc2C1 (configuration not stated)	0.04	i	x	x
O=C(O)CCSc1ncnc2sc(-c3ccccc3)cc12	9.55*	i	i	197.5%*	CHO-K1 ctr=16.8*;KCNQ1 sel pot=3.1*;KCNQ2 pot conf=33.2*;Kir2-1 sel=-21.0;KCNQ2 W236L MoA=16.4%*
CCOC(=O)c1c(-c2ccccc2)oc2ccc(O)c(CN(C)C)c12	1.41	i	i	i
CCCCn1c(-c2csc(CC)c2)n[nH]c1=S	1.94	i	x	x
O=C1N=C(N2C=CC(=C3C=CNC=C3)C=C2)/C(=C/N=NC(=O)c2ccccc2)S1	x	i	x	x
COc1ccc(-c2cc(C(=O)N3CCCCC3)c3ccccc3n2)cc1	x	i	x	x
CCOCc1cn(CC(=O)c2ccc([N+](=O)[O-])cc2)c(C)nc1=N	x	i	i	i
COc1ccc(C(=O)O)cc1NC(=S)NC(=O)C(c1ccccc1)c1ccccc1	x	i	x	x
Cc1ccc(CSc2nnc(CCNC(=O)OC(C)(C)C)o2)cc1	x	i	29.0%*	i
CCCCc1ccc(-n2c(Cc3cccs3)n[nH]c2=S)cc1	1.81	i	x	x
COc1ccc(/C=C/c2cc(=O)c3cc(Cl)ccc3o2)cc1	x	i	i	i
CCN(C(=O)Cc1c(C(=O)O)n(CC)c2ccccc12)c1cccc(C(F)(F)F)c1	x	i	x	x
CC1=C(C(=O)O)N2C(=O)C(NC(=O)c3ccccc3Cl)C2SC1 (configuration not stated)	12.6*	i	i	i	CHO-K1 ctr=4.5*;KCNQ1 sel pot=-23.5;KCNQ2 pot conf=-8.6;Kir2-1 sel=-32.1
Nc1nc(C2CCOCC2)cs1	x	i	x	x
O=C(NCCCCc1ccccc1)Nc1ccc(F)cc1	2.15	i	x	x
CC(C)CN(C(=O)c1cc(=O)[nH]c2ccccc12)c1c(N)n(Cc2ccccc2)c(=O)[nH]c1=O	x	i	x	x
CC(C)(C)C(=O)CSc1ncccn1	x	i	x	x
Cc1nc(N2CCN(S(=O)(=O)c3ccccc3C#N)CC2)c2c(-c3cccs3)csc2n1	x	i	x	x
SMILES	KCNQ2 enhance	KCNQ2 inh	Kir21 confirm	HEK293 Tl flux	others
NS(=O)(=O)c1cccc(NC(=O)CNC(=O)CC23CC4CC(CC(C4)C2)C3)c1	1.42	i	x	x
CC1=C(C(=O)OC(C)C)C(c2ccccc2)NC(=S)N1C (configuration not stated)	1.09	i	x	x
CS(=O)(=O)N(CC(=O)Nc1ccc(F)c(F)c1)c1cccc([N+](=O)[O-])c1	0.55	i	x	x
CCOC(=O)c1c(C)n(C)c2ccc(OCC(O)CNC(CC)CO)cc12 (configuration not stated)	1.21	i	x	x
COc1ccc(NC(=S)NCCc2ccccc2)c(C)c1	x	i	x	x
Cc1ccc(OCCOC(=O)Nc2ccccc2)cc1	1.07	i	x	x
O=C(CN1CCCCC1)NNc1nc(-c2ccccc2)c2cc(Br)ccc2n1	10.9*	i	i	i	CHO-K1 ctr=75.1*;KCNQ1 sel pot=-11.4;KCNQ2 pot conf=71.2*;Kir2-1 sel=-39.0;KCNQ2 W236L MoA=i
Cc1cc(NC(=O)CSc2nc3c(C)c(C)ccc3cc2C)no1	5.94*	i	i	i	CHO-K1 ctr=-26.1;KCNQ1 sel pot=-7.9;KCNQ2 pot conf=-11.3;Kir2-1 sel=-35.1
Cc1cccc(N2CCN(CC(=O)NCc3ccc(Cl)cc3)CC2)c1C	x	i	x	x
CC1CCc2c(sc3nc(C(C)(C)C)nc(N4CCN(C(=O)CCl)CC4)c23)C1 (configuration not stated)	x	i	x	x
CC(C)Cc1csc(NC(=O)c2ccc(Br)cc2)c1C(=O)O	6.07*	i	i	126.5%*	CHO-K1 ctr=6.1*;KCNQ1 sel pot=15.7*;KCNQ2 pot conf=17.6*;Kir2-1 sel=-27.6;KCNQ2 W236L MoA=i
O=C(O)Cc1coc2cc3c(cc12)CCC3	x	i	x	x
COc1cccc(C(=O)N2c3cc(C)ccc3OCC2C(C)(C)C)c1 (configuration not stated)	x	i	x	x
O=C(N/N=C/c1ccc(O)c(Br)c1)c1cc2c(ccc3ccccc32)o1	x	i	x	x
COc1cccc(/C=N/n2c(SC)nnc2-c2ccccc2)c1O	5.33*	i	i	i	CHO-K1 ctr=-24.5;KCNQ1 sel pot=-4.0;KCNQ2 pot conf=-13.1;Kir2-1 sel=-28.8
CCOC(=O)c1cc2c(=O)n3ccccc3nc2n(CCCOC)c1=NC(=O)c1ccncc1	8.61*	i	i	i	CHO-K1 ctr=-10.1;KCNQ1 sel pot=-13.2;KCNQ2 pot conf=-27.5;Kir2-1 sel=-33.9
COc1ccc(C2/C(=C(\O)c3ccc4c(c3)CC(C)O4)C(=O)C(=O)N2Cc2cccnc2)c(OC)c1 (configuration not stated)	x	i	x	x
CCn1c(SCC(=O)N/N=C(\C)c2ccncc2)nnc1-c1ccc(C)cc1	0.83	i	x	x
Cc1cccc2cc(C#N)c(NCCNS(=O)(=O)c3ccc4c(c3)OCCO4)nc12	0.29	i	x	x
CCc1cc2cc(C)ccc2nc1SCC(=O)NC1CCCC1	0.26	i	x	x
OC(COc1c(F)cc(Br)cc1F)CN1CCc2ccccc2C1 (configuration not stated)	x	i	26.0%*	i

Bioassay records from PubChem.
